Measurements reported in PubChem BioAssay AID1159580 (chemical genetic matrix, 2015).
Several values for one entry are separate records, joined by “and”; a condition that tells them apart may be missing. Equal values may be shown once. Screen size: about 5,500 compounds; about 2,000 (36%) were called active. About 18% were inconclusive and are not listed. No stated cut-off is given here; in the data, active means normalized growth mostly below about 0.91 (no sharp cut-off); inconclusive means no clear call, values can overlap the other calls; inactive means mostly above about 0.92. The list shows a part of the results.

Assay: chemical genetic growth profiling, strain panel (AID 1159580);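 further: tested at 20 µM; growth read once vehicle control cultures reached saturation at 30 °C; 1 = growth at the plate median or of vehicle wells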
Conditions: S. cerevisiae deletion strains, growth OD

Measured: normalized growth

Nc1ccc(S(=O)(=O)c2ccc(N)cc2)cc1
inactive: locus YAL013W, strain DEP1, stronger effect = lower value 1.01 | locus YAL021C, strain ccr4, stronger effect = lower value 0.99 | locus YAL026C, strain drs2, stronger effect = lower value 1 | locus YAL030W, strain snc1, stronger effect = lower value 0.976 | locus YBL061C, strain skt5, stronger effect = lower value 0.993 | locus YBR009C, strain hhf1, stronger effect = lower value 1 | locus YBR021W, strain FUR4, stronger effect = lower value 1.04 | locus YBR023C, strain chs3, stronger effect = lower value 0.979 | locus YBR171W, strain sec66, stronger effect = lower value 1 | locus YBR229C, strain ROT2, stronger effect = lower value 1.01 | locus YBR231C, strain swc5, stronger effect = lower value 0.975 | locus YBR279W, strain paf1, stronger effect = lower value 0.983 | locus YCL011C, strain gbp2, stronger effect = lower value 0.999 | locus YCL016C, strain dcc1, stronger effect = lower value 0.997 | locus YCL029C, strain bik1, stronger effect = lower value 1.03 | locus YCL069W, strain vba3, stronger effect = lower value 1.01 | locus YCR088W, strain abp1, stronger effect = lower value 1.01 | locus YDL005C, strain med2, stronger effect = lower value 0.98 | locus YDL035C, strain GPR1, stronger effect = lower value 1.03 | locus YDL040C, strain nat1, stronger effect = lower value 0.991 | locus YDL074C, strain BRE1, stronger effect = lower value 1.02 | locus YDL101C, strain DUN1, stronger effect = lower value 1.02 | locus YDL134C, strain PPH21, stronger effect = lower value 1.02 | locus YDL185W, strain tfp1, stronger effect = lower value 1.02 | locus YDL192W, strain arf1, stronger effect = lower value 1.01 | locus YDR001C, strain nth1, stronger effect = lower value 1 | locus YDR069C, strain doa4, stronger effect = lower value 0.987 | locus YDR101C, strain arx1, stronger effect = lower value 0.987 | locus YDR137W, strain rgp1, stronger effect = lower value 1.01 | locus YDR159W, strain sac3, stronger effect = lower value 0.979 | locus YDR162C, strain NBP2, stronger effect = lower value 1.04 | locus YDR195W, strain ref2 0.939 | locus YDR297W, strain sur2, stronger effect = lower value 0.996 | locus YDR318W, strain mcm21, stronger effect = lower value 1.01 | locus YDR334W, strain swr1, stronger effect = lower value 0.986 | locus YDR335W, strain msn5, stronger effect = lower value 1 | locus YDR388W, stronger effect = lower value 1 | locus YDR392W, strain spt3, stronger effect = lower value 0.992 | locus YDR502C, strain sam2, stronger effect = lower value 1 | locus YEL003W, strain gim4, stronger effect = lower value 1.01 | locus YEL037C, strain rad23, stronger effect = lower value 1.01 | locus YEL061C, strain CIN8 (second series), stronger effect = lower value 1 | locus YEL061C, strain CIN8, stronger effect = lower value 1.01 | locus YER015W, strain faa2, stronger effect = lower value 0.999 | locus YER016W, strain bim1, stronger effect = lower value 0.991 | locus YER110C, stronger effect = lower value 0.993 | locus YER111C, strain swi4, stronger effect = lower value 1.02 | locus YER155C, strain BEM2 (second series), stronger effect = lower value 0.954 | locus YER155C, strain BEM2, stronger effect = lower value 1.02 | locus YER167W, strain BCK2, stronger effect = lower value 1.02 | locus YFR010W, strain ubp6, stronger effect = lower value 0.988 | locus YGL078C, strain dbp3, stronger effect = lower value 0.993 | locus YGL086W, strain mad1, stronger effect = lower value 1 | locus YGL167C, strain pmr1, stronger effect = lower value 0.995 | locus YGL173C, strain kem1, stronger effect = lower value 0.979 | locus YGL227W, strain vid30, stronger effect = lower value 1.01 | locus YGL240W, strain doc1, stronger effect = lower value 0.988 | locus YGL248W, strain PDE1, stronger effect = lower value 1.02 | locus YGL253W, strain hxk2, stronger effect = lower value 0.99 | locus YGR135W, strain pre9, stronger effect = lower value 1.01 | locus YGR229C, strain SMI1, stronger effect = lower value 1.03 | locus YGR252W, strain gcn5, stronger effect = lower value 1.01 | locus YHR013C, strain ard1, stronger effect = lower value 0.973 | locus YHR027C, strain rpn1, stronger effect = lower value 0.991 | locus YHR030C, strain SLT2, stronger effect = lower value 1.02 and 1.01 | locus YHR079C, strain IRE1 (second series), stronger effect = lower value 1.01 | locus YHR079C, strain IRE1, stronger effect = lower value 1.03 | locus YHR094C, strain hxt1, stronger effect = lower value 1.01 | locus YHR129C, strain ARP1, stronger effect = lower value 1.01 | locus YHR142W, strain chs7, stronger effect = lower value 1.01 | locus YHR200W, strain rpn10, stronger effect = lower value 1 | locus YIL066C, strain RNR3, stronger effect = lower value 1.02 | locus YIL073C, strain SPO22, stronger effect = lower value 1.03 | locus YIL125W, strain kgd1, stronger effect = lower value 1.01 | locus YIR030C, strain dcg1, stronger effect = lower value 1.01 | locus YJL092W, strain hpr5, stronger effect = lower value 0.998 | locus YJL095W, strain BCK1 (second series), stronger effect = lower value 0.983 | locus YJL095W, strain BCK1, stronger effect = lower value 1.02 and 1.03 | locus YJL115W, strain asf1, stronger effect = lower value 1 | locus YJL129C, strain trk1, stronger effect = lower value 0.991 | locus YJL134W, strain LCB3, stronger effect = lower value 1.03 | locus YJL154C, strain vps35, stronger effect = lower value 0.987 | locus YJL164C, strain tpk1, stronger effect = lower value 0.987 | locus YJL166W, strain qcr8, stronger effect = lower value 1 | locus YJL168C, strain set2, stronger effect = lower value 0.996 | locus YJL187C, strain SWE1 (second series), stronger effect = lower value 1.01 | locus YJL187C, strain SWE1, stronger effect = lower value 1 | locus YJR043C, strain POL32, stronger effect = lower value 1.01 | locus YJR066W, strain TOR1, stronger effect = lower value 0.98 | locus YJR075W, strain HOC1, stronger effect = lower value 1.02 | locus YKL009W, strain mrt4, stronger effect = lower value 0.988 | locus YKL068W, stronger effect = lower value 1.01 | locus YKL085W, strain MDH1 (second series), stronger effect = lower value 1.01 | locus YKL085W, strain MDH1, stronger effect = lower value 1.01 | locus YKL160W, strain elf1, stronger effect = lower value 0.988 | locus YKR001C, strain vps1, stronger effect = lower value 0.994 | locus YKR026C, strain gcn3, stronger effect = lower value 0.99 | locus YKR091W, strain srl3, stronger effect = lower value 1 | locus YLL001W, strain dnm1, stronger effect = lower value 0.991 | locus YLL026W, stronger effect = lower value 0.987 | locus YLL041C, strain sdh2, stronger effect = lower value 1.01 | locus YLR027C, strain aat2, stronger effect = lower value 1 | locus YLR039C, strain RIC1, stronger effect = lower value 0.972 | locus YLR058C, strain SHM2, stronger effect = lower value 1.02 | locus YLR102C, strain apc9, stronger effect = lower value 1.01 | locus YLR113W, strain HOG1, stronger effect = lower value 1.05 | locus YLR221C, strain rsa3, stronger effect = lower value 0.984 | locus YLR258W, strain gsy2, stronger effect = lower value 0.999 | locus YLR262C, strain YPT6 (second series), stronger effect = lower value 0.966 | locus YLR262C, strain YPT6, stronger effect = lower value 1.02 | locus YLR268W, strain sec22, stronger effect = lower value 1.01 | locus YLR320W, strain mms22, stronger effect = lower value 0.995 | locus YLR330W, strain CHS5, stronger effect = lower value 1.02 | locus YLR342W, strain FKS1 (second series), stronger effect = lower value 1.03 | locus YLR342W, strain FKS1, stronger effect = lower value 0.996 | locus YLR357W, strain rsc2, stronger effect = lower value 0.969 | locus YLR370C, strain arc18, stronger effect = lower value 0.992 | locus YLR371W, strain rom2, stronger effect = lower value 1.01 | locus YLR384C, strain iki3, stronger effect = lower value 0.987 | locus YLR418C, strain cdc73, stronger effect = lower value 1 | locus YML016C, strain PPZ1, stronger effect = lower value 1.01 | locus YML032C, strain rad52, stronger effect = lower value 0.999 | locus YML120C, strain ndi1, stronger effect = lower value 0.999 | locus YML124C, strain tub3, stronger effect = lower value 1.02 | locus YMR058W, strain fet3, stronger effect = lower value 1 | locus YMR078C, strain ctf18, stronger effect = lower value 1.01 | locus YMR125W, strain sto1, stronger effect = lower value 1 | locus YMR129W, stronger effect = lower value 0.996 | locus YMR205C, strain PFK2, stronger effect = lower value 0.976 | locus YMR223W, strain ubp8, stronger effect = lower value 0.994 | locus YMR231W, strain pep5, stronger effect = lower value 0.986 | locus YMR263W, strain SAP30, stronger effect = lower value 1.01 | locus YMR307W, strain GAS1, stronger effect = lower value 1.08 | locus YNL067W, strain RPL9B, stronger effect = lower value 1.02 | locus YNL071W, strain lat1, stronger effect = lower value 0.997 | locus YNL153C, strain GIM3, stronger effect = lower value 1.01 | locus YNL183C, strain NPR1, stronger effect = lower value 0.98 | locus YNL209W, strain ssb2, stronger effect = lower value 1 | locus YNL233W, strain BNI4, stronger effect = lower value 1.02 | locus YNL248C, strain rpa49, stronger effect = lower value 0.951 | locus YNL250W, strain rad50, stronger effect = lower value 0.985 | locus YNL271C, strain bni1, stronger effect = lower value 0.995 | locus YNL298W, strain CLA4, stronger effect = lower value 1 | locus YNL307C, strain MCK1, stronger effect = lower value 1 | locus YNL322C, strain KRE1 (second series), stronger effect = lower value 1 | locus YNR049C, strain mso1, stronger effect = lower value 1 | locus YNR052C, strain pop2, stronger effect = lower value 1.01 | locus YOL012C, strain htz1 0.692 | locus YOL147C, strain pex11, stronger effect = lower value 1.01 | locus YOR001W, strain rrp6, stronger effect = lower value 0.998 | locus YOR061W, strain CKA2, stronger effect = lower value 1.02 | locus YOR069W, strain VPS5, stronger effect = lower value 1.01 | locus YOR070C, strain gyp1, stronger effect = lower value 0.992 | locus YOR080W, strain dia2, stronger effect = lower value 0.984 | locus YOR083W, strain WHI5, stronger effect = lower value 0.984 | locus YOR106W, strain vam3, stronger effect = lower value 1.01 | locus YOR136W, strain idh2, stronger effect = lower value 1 | locus YOR144C, strain elg1, stronger effect = lower value 1.01 | locus YOR184W, strain ser1, stronger effect = lower value 1.02 | locus YOR231W, strain MKK1, stronger effect = lower value 1.04 | locus YOR265W, strain rbl2, stronger effect = lower value 0.987 | locus YOR270C, strain vph1, stronger effect = lower value 1.05 | locus YOR290C, strain snf2, stronger effect = lower value 0.99 | locus YOR316C, strain cot1, stronger effect = lower value 1 | locus YPL051W, strain arl3, stronger effect = lower value 0.977 | locus YPL055C, strain LGE1, stronger effect = lower value 1.03 | locus YPL078C, strain atp4, stronger effect = lower value 0.998 | locus YPL106C, strain sse1, stronger effect = lower value 0.984 | locus YPL240C, strain hsp82, stronger effect = lower value 0.991 | locus YPL241C, strain CIN2, stronger effect = lower value 1.01 | locus YPL256C, strain CLN2, stronger effect = lower value 1.02 | locus YPR119W, strain clb2, stronger effect = lower value 1.01 | locus YPR141C, strain kar3, stronger effect = lower value 1.02 | locus YPR163C, strain tif3, stronger effect = lower value 1.01 | locus YPR167C, strain met16, stronger effect = lower value 1.01 | strain wtn01, stronger effect = lower value 0.983
